Screening data (PubChem BioAssay)
An excerpt weighted towards active compounds, which were near 3.4% of everything screened.
Mito fusion act – qHTS Assay for Small Molecule Inhibitors of Mitochondrial Division or Activators of Mitochondrial Fusion. S. cerevisiae fusion-defective mutant growth rescue, CellTiterGlo 48 h. Potency, µM (doses to about 46.1 µM), most hits filed as activators. 320,000 tested, 0.23% active; also: nearly all actives have a fitted effect of over 45% in size
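Growth-rescue viability read-out: after 48 h at the non-permissive 37C in glycerol/ethanol YPEG, yeast mitochondrial fusion mutants are measured by CellTiterGlo luminescence; compounds (23 nl pinned per well) restoring growth score as division inhibitors or fusion activators.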
GLS inh – qHTS for Inhibitors of Glutaminase (GLS); GLS enzymatic activity, qHTS titration; Potency, µM (highest dose often 45.5 µM), actives largely listed as inhibitors; 410,000 tested, 0.21% active; AID 624170, 2012
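hKGA in 45 mM KH2PO4 (pH 8.2), 0.02% Tween-20 with compound, then 1mM L-Glutamine (stock as added) plus glutamate oxidase/HRP/Amplex red coupling mix. Fluorescence read initially and after 30 min at RT; signal change reflects glutamate formation.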
KAT2A inh – qHTS Assay for Inhibitors of GCN5L2. Potency, µM (series often up to 58.9 µM), most hits filed as inhibitors. 390,000 tested, 0.21% active. GCN5L2 HAT assay, ThioGlo1 CoA-SH fluorescence. AID 504327, 2011
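GCN5L2 (20nM final) in 50mM HEPES, 0.1mM EDTA pH 7.5, 0.01% Tween-20 was preincubated 15 min at room temperature with compound, then given ThioGlo1 (50uM), H3(1-25) peptide (75uM) and acetyl-CoA (70uM); CoA-thiol fluorescence (Ex340/Em540) was read at 0 and 20 min.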
PLK1 PBD block – qHTS for Inhibitors of PLK1-PDB (polo-like kinase 1 - polo-box domain): Primary Screen. Serine/threonine-protein kinase PLK1 (Homo sapiens), P53350. Plk1 PBD binding of FITC phosphopeptide, fluorescence polarization. Potency, µM, usual class: inhibitors. 360,000 tested, 2.8% active. AID 720504, 2013; also: series mostly up to about 57 µM; nearly all actives have a fitted effect of over 65% in size
Target sequence (P53350 whole entry, looked up, the tested form may be a part): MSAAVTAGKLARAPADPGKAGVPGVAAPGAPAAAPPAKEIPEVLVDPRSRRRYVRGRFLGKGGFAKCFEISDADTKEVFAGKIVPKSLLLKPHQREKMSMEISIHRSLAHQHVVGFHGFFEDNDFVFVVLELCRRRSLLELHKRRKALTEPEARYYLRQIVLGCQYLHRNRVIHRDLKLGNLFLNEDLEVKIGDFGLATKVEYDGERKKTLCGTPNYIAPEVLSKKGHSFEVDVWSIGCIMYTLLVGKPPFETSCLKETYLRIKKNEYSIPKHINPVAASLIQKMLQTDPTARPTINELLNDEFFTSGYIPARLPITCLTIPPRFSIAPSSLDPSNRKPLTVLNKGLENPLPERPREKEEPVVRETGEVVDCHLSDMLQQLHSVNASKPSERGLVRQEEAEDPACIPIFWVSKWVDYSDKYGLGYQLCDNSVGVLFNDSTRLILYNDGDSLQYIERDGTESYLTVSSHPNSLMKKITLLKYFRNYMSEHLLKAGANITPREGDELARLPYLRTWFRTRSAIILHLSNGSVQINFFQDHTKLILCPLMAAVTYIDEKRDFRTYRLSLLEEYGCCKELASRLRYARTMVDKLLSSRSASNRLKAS
VDR inh – Inhibitors of the vitamin D receptor (VDR): qHTS; AID 504847, 2011; Potency, µM, most hits filed as inhibitors; 400,000 tested, 0.93% active; Vitamin D3 receptor (Homo sapiens), P11473; VDR-SRC2-3 peptide fluorescence polarization, 2 h
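Fluorescence polarization assay of small-molecule disruption of VDR binding to coregulator peptide SRC2-3. Compounds and controls pin-transferred, then read after 2 h incubation at ambient room temperature.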
PKM2 act – qHTS Assay for Activators of Human Muscle isoform 2 Pyruvate Kinase; AID 1631, 2009; 260,000 tested, 0.34% active; purified PKM2, Kinase-Glo ATP luminescence, activation; response scale: 0% is enzyme alone, no compound; Potency, µM (highest dose often 57.5 µM), most hits filed as activators; Pyruvate kinase PKM (Homo sapiens), P14618; also: nearly all actives have a fitted effect of over 55% in size
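ATP formation by purified human PK-M2, quantified via coupled luciferase luminescence after 1 h at room temperature with 0.1 mM ADP and 0.5 mM PEP final.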
Large screens that a line does not name were inactive; ! = not confirmed by another sample. Calls follow the shape of the dose curve; as a rule, active = well fitted curve in the direction sought with a large enough effect; inconclusive = small, poorly fitted or top-dose-only effect, or another doubt; inactive = no such curve, though single readings can be large; an effect the other way counts as inactive or inconclusive.

COC1=C(Nc2ccccc2)C(=O)c2ccccc2C1=O	VDR inh 45µM
O=C1N=C(N2CCOCC2)S/C1=C\c1ccccc1OS(=O)(=O)c1ccccc1	none
O=C(Nc1ccccc1)c1cc(C2CCCCN2C(=O)c2ccc3c(c2)CCO3)on1 (stereo not drawn)	none (no result: Mito fusion act, KAT2A inh, VDR inh, PKM2 act)
S=c1nc(-c2cc(Cl)cc(Cl)c2)[nH][nH]1	PLK1 PBD block 24µM
Cc1cc(NC(=O)CN2CCN(C)CC2)no1	GLS inh inconclusive, PLK1 PBD block 12µM, VDR inh inconclusive
COc1ccc(-c2cc(C(F)(F)F)n3ncc(-c4ccccc4)c3n2)cc1	none (no result: Mito fusion act, PLK1 PBD block, PKM2 act)
COc1cccc(Nc2ccc(C(=O)O)cc2N)c1	GLS inh 3.2µM (no result: PKM2 act)
CO[C@@H]1[C@@H]2OP(=O)(O)OC[C@H]2O[C@H]1n1c(Sc2ccc(Cl)cc2)nc2c(N)ncnc21	none (no result: Mito fusion act, GLS inh, PLK1 PBD block, PKM2 act)
COc1ccc(CNC(=O)C(=O)NCC(c2cccs2)S(=O)(=O)c2ccc(C)cc2)cc1 (stereo not drawn)	none (no result: Mito fusion act, PLK1 PBD block, PKM2 act)
NCCCCC(NC(=O)C1CCCN1C(=O)C1CSSCC(N)C(=O)NC(Cc2ccccc2)C(=O)NC(Cc2ccccc2)C(=O)NC(CCC(N)=O)C(=O)NC(CC(N)=O)C(=O)N1)C(=O)NCC(N)=O (stereo not drawn)	none (no result: Mito fusion act, KAT2A inh, PLK1 PBD block, VDR inh, PKM2 act)
OCC1OC2C(NC(=S)N2c2ccccc2)C(O)C1O (stereo not drawn)	none (no result: Mito fusion act, KAT2A inh, PKM2 act)
CN1c2ccsc2C(O)=C(C(=S)Nc2ccccc2)S1(=O)=O	PLK1 PBD block 21µM, VDR inh inconclusive
Cc1csc(NC(=O)CN(C)S(=O)(=O)c2cccc3cccnc23)n1	none
COc1ccc(-c2csc(NC(=O)CSc3nc(C)nc4sc(C(=O)O)c(C)c34)n2)cc1	PLK1 PBD block 19µM, PKM2 act inconclusive
Cc1ccc(/C=N/n2cnc3sc4c(c3c2=O)CCCC4)o1	none
COc1cc(C(=O)/C=C/c2cccnc2)c([N+](=O)[O-])cc1OC	VDR inh 50µM (no result: PKM2 act)
Cc1cc(C)nc(SC2=CS(=O)(=O)c3ccccc32)n1	none
CCOc1cc(C2Nc3ccccc3C(=O)N2Cc2ccco2)ccc1O (stereo not drawn)	none (no result: Mito fusion act, GLS inh, KAT2A inh, PLK1 PBD block, PKM2 act)
O=S(=O)(Nc1ccc2oc3c(c2c1)CCCC3)c1cc(Cl)ccc1Cl	none (no result: Mito fusion act, PLK1 PBD block, PKM2 act)
COC(=O)c1cc(-c2ccccc2)sc1N	PLK1 PBD block 21µM, VDR inh inconclusive
CN1CC(O)C2=CC(=O)C(=O)C=C21 (stereo not drawn)	KAT2A inh 14µM, VDR inh 11µM (no result: Mito fusion act, GLS inh, PLK1 PBD block, PKM2 act)
Cc1ccc2cc(CN(CC3CCCO3)C(=S)NCc3ccco3)c(=O)[nH]c2c1C (stereo not drawn)	PLK1 PBD block 15µM
O=C(/C=C/c1ccccc1)c1ccc2c(c1)OCO2	VDR inh inconclusive
COc1ccc(CCNC(=O)c2c(C)oc3nc(C)nc(N4CCOCC4)c23)cc1OC	none (no result: Mito fusion act, PLK1 PBD block, PKM2 act)
CC1CCCCN1C(=O)COc1ccccc1F (stereo not drawn)	PLK1 PBD block 27µM
C[C@H](CO)N1C[C@H](C)[C@@H](CN(C)CC2CCCCC2)Oc2c(NC(=O)Cc3ccccc3)cccc2C1=O	PLK1 PBD block 18.9µM, VDR inh inconclusive (no result: Mito fusion act, PKM2 act)
CCc1nnc(NC(=O)c2ccc(S(=O)(=O)N(CC)Cc3ccccc3)cc2)o1	GLS inh inconclusive, PLK1 PBD block 3µM
CO/N=C\CC(=O)Nc1ccc(F)cc1	none
CCCCCCCCCCCCSCCOCCO	none (no result: Mito fusion act, PLK1 PBD block, PKM2 act)
Cc1nc2c(ccc3nc(NC(=O)C(c4ccccc4)c4ccccc4)sc32)s1	Mito fusion act 7.08µM
Cc1ccc(C)c2[nH]c(=O)c(CN(CC3CCCO3)C(=S)NCc3ccco3)cc12 (stereo not drawn)	none
Cc1[nH][nH]c(=O)c1C(c1cc(Br)ccc1O)c1c(C)[nH][nH]c1=O	PLK1 PBD block 24µM, VDR inh inconclusive (no result: PKM2 act)
COc1ccc(/C=C(/C(=O)c2ccc(Cl)cc2Cl)n2cncn2)cc1	KAT2A inh inconclusive, VDR inh 56µM
CC1(C)CC(=O)C(C=NCCO)=C(O)C1	PLK1 PBD block 27µM
COc1ccccc1/C=N/NC(=O)c1cccc2ccccc12	GLS inh inconclusive, PLK1 PBD block 15µM, VDR inh 79µM
CCN(CC)CCNc1nc(-c2ccco2)c2c(c1C#N)CC(C)(C)OC2	none
Cn1cccc1C(=O)NC(=O)COC(=O)c1cc(S(=O)(=O)N2CCCCC2)ccc1Cl	PLK1 PBD block 21.2µM
COc1ccc(NC(C)=O)cc1NC(=O)CSc1nnc(C2CCCCC2)n1N	none
CC[C@H](C)[C@H]1O[C@]2(CC[C@@H]1C)C[C@@H]1C[C@@H](CC=C(C)[C@@H](O[C@H]3C[C@H](OC)[C@@H](O[C@H]4C[C@H](OC)[C@@H](O)[C@H](C)O4)[C@H](C)O3)[C@@H](C)C=CC=C3CO[C@@H]4[C@H](O)C(C)=C[C@@H](C(=O)O1)[C@]34O)O2	none (no result: Mito fusion act, KAT2A inh, PKM2 act)
COc1cccc(-c2noc(Cn3nc(C)c([N+](=O)[O-])c3C)n2)c1	PLK1 PBD block 18.9µM
COc1ccccc1C1C2=C(CC(C)(C)CC2=O)N(CC(=O)O)C2=C1C(=O)CC(C)(C)C2	none
CCCCN=C1NN=C(c2ccc(C)c(C)c2)CS1	PLK1 PBD block 11µM, VDR inh inconclusive, PKM2 act inconclusive
CCOc1ccc(NC(=O)CN(C)C(=O)c2c(-c3c(F)cccc3Cl)noc2C)cc1OCC	none (no result: PKM2 act)
CC1=NN(c2ccc(C)cc2C)C(=O)C1C(c1cccc(O)c1)C1C(=O)N(c2ccc(C)cc2C)N=C1C (stereo not drawn)	GLS inh inconclusive, PLK1 PBD block 27µM, VDR inh inconclusive
C/C(=N\NC(=O)CN(c1ccc(C)cc1)S(C)(=O)=O)c1cccs1	none
CC1(Cc2cccc(C(F)(F)F)c2)C(=O)Nc2c(Cl)ccc(Cl)c21 (stereo not drawn)	none (no result: Mito fusion act, KAT2A inh, VDR inh, PKM2 act)
CN(CC(=O)Nc1cccc(F)c1)C(=O)c1ccc(S(=O)(=O)N2CCCC2)cc1	none (no result: PKM2 act)
O=C(NNC(=S)Nc1ccc(C(=O)O)c(O)c1)c1ccncc1	PLK1 PBD block 27µM, VDR inh inconclusive (no result: Mito fusion act, KAT2A inh, PKM2 act)
COC(=O)[C@@]1(Cc2ccccc2)C=C[C@@H](C)N1C(=O)c1ccccc1	none (no result: Mito fusion act, GLS inh, KAT2A inh, PLK1 PBD block, VDR inh)
CC(=O)c1cccc(NC(=O)COC(=O)CCC(=O)c2cccs2)c1	none (no result: PKM2 act)
